For some assays here: Measured potencies and affinities stand elsewhere.
How the values were obtained:
Set-up in all cases: scale not given: direction of the effect not stated beside the values
[1] = molecular target: Protein translocase subunit SecA (Escherichia coli (strain K12)) (UniProt P10408); test: Assay to Identify E. coli SecA ATPase Inhibitors; assay type: functional; settings: 30 µM
[2] = molecular target: T1, Ubiquitin-activating enzyme e1, putative (Leishmania donovani (strain BPK282A1)) (UniProt E9BSI1); test: Leishmania donovani Ubiquitin Activating Enzyme (LdE1); assay type: functional; settings: 30 µM
T1 sequence (whole entry): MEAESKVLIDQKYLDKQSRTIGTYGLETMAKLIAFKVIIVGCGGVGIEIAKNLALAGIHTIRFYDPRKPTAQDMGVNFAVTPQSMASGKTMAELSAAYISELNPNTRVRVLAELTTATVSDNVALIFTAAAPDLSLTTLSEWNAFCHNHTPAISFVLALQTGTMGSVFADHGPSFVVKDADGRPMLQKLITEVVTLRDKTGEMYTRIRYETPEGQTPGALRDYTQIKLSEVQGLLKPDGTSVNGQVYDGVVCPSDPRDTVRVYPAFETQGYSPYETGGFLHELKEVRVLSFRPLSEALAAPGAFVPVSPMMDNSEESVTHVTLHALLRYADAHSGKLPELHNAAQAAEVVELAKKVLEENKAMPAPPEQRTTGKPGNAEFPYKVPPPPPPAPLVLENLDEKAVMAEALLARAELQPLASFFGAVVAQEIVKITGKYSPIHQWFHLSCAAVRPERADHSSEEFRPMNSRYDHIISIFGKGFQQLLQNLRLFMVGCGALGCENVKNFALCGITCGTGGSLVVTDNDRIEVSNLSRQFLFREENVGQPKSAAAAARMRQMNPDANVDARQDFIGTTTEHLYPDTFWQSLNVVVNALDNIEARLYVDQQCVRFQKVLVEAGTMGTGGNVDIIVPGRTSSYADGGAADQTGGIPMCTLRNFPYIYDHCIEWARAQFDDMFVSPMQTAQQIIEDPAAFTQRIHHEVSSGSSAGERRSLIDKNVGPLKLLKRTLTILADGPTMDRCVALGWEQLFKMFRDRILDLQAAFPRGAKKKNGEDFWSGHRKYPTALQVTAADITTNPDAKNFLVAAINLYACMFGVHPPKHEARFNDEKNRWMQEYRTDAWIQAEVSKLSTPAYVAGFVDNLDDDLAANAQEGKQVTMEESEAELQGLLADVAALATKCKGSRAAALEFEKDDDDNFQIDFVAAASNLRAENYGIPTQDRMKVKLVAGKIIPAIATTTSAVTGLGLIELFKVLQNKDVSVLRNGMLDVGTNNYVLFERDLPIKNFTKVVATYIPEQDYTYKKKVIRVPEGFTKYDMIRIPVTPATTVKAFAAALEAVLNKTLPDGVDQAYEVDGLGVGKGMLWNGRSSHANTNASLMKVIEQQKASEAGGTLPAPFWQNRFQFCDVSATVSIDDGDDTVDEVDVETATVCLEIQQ

[3] = molecular target: AMP-activated protein kinase, AMPK (Homo sapiens) (UniProt P54646+O43741+P54619+Q9UGJ0+Q9Y478+Q13131+Q9UGI9); test: AMP-dependent Kinase enzyme assay. An in vitro enzyme assay that detects ADP turnover that is directly proportional to AMPK activity. This uses naive AMPK that is activated during the assay with MK-8722; assay type: functional; settings: 30 µM
[4] = molecular target: Sialic acid-binding Ig-like lectin 9 (Homo sapiens) (UniProt Q9Y336); test: Hs-Siglec9 ALPHAscreen SOP 20170721; settings: 10 µM
Chain of Sialic acid-binding Ig-like lectin 9 (Homo sapiens) (Q9Y336 whole entry): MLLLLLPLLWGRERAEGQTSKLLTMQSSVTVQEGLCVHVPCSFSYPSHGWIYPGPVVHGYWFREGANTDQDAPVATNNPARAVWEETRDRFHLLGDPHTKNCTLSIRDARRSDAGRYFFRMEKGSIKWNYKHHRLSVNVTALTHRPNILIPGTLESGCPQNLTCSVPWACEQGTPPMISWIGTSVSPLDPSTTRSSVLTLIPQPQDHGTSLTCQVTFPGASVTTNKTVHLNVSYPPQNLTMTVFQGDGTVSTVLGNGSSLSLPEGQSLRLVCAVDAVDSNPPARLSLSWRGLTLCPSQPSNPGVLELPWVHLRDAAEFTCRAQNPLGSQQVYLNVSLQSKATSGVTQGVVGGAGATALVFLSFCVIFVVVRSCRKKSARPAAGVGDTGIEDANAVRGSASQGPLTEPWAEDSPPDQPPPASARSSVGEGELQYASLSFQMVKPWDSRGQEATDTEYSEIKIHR

Trypanosoma cruzi = test: Trypanosoma cruzi phosphomannomutase and mannose-1-phosphate guanylyltransferase assay; assay type: functional; settings: 10 µM
[5] = molecular target: T2, Arginase-2, mitochondrial (Homo sapiens) (UniProt P78540); test: in vitro enzyme assay to detect the production of urea directly proportional to the activity of Arginase II; assay type: functional; settings: 33.3 µM; also: in the data most compounds retested in dose-response had high values
T2 sequence (whole entry): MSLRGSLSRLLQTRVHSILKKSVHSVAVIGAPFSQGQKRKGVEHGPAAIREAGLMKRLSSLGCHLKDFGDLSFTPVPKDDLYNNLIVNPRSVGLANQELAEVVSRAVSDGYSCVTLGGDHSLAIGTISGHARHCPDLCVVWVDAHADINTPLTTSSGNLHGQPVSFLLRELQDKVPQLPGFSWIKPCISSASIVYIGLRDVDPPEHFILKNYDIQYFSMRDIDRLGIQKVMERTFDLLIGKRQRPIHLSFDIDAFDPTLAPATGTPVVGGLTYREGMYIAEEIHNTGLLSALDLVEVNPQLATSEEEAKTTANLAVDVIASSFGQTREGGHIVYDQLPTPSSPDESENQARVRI

[6] = molecular target: T3, Proteasome subunit beta (Trypanosoma cruzi) (UniProt O96673); test: Trypanosoma cruzi proteasome chymotrypsin-like activity (TcProtChymo) assay.; also: in the data most compounds retested in dose-response had high values; assay type: functional; settings: 9.37 µM
T3 sequence (whole entry): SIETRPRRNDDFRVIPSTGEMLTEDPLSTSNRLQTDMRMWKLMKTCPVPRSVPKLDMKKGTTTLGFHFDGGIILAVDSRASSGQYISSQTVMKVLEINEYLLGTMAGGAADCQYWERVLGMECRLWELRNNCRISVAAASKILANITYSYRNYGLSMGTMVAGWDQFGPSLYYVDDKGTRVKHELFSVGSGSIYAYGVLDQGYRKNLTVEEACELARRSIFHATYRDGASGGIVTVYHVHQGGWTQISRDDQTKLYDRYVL

Homo sapiens = species on record: Homo sapiens; test: To identify inhibition of the IFN signalling (Jak-Stat) pathway via expression of an eGFP reporter gene under the control of an IFN-stimulated response element (ISRE) containing MxA promoter.; assay type: functional; settings: 30 µM
[7] = molecular target: T4, Tyrosyl-tRNA synthetase, putative (Trypanosoma cruzi (strain CL Brener)) (UniProt Q4DSP6); test: Trypanosoma cruzi tyrosyl tRNA synthetase (TcYRS) _High Tyrosine SOP; assay type: functional; settings: 30 µM; also: in the data most compounds retested in dose-response had high values
T4 sequence (whole entry): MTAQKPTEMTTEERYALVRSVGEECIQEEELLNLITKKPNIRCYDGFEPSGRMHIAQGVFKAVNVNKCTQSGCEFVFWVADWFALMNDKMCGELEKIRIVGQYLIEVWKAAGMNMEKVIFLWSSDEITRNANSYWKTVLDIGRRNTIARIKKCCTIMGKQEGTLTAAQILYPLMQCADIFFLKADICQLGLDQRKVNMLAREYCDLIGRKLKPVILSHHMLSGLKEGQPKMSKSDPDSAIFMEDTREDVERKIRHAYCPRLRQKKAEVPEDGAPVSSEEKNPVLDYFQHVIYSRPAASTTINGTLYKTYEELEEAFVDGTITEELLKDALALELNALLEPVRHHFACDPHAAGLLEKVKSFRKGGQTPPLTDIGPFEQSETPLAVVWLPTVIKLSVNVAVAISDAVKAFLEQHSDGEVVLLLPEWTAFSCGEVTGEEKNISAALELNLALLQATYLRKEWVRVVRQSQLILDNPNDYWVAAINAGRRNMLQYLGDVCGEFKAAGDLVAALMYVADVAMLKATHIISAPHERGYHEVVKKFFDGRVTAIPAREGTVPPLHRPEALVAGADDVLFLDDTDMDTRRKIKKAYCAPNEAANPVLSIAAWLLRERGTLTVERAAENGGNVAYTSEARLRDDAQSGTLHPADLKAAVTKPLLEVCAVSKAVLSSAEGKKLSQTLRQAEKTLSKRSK

[8] = molecular target: T4, Tyrosyl-tRNA synthetase, putative (Trypanosoma cruzi (strain CL Brener)); test: Trypanosoma cruzi tyrosyl tRNA synthetase (TcYRS) SOP; assay type: functional; settings: 30 µM
[9] = molecular target: Chromo domain-containing protein 1 (Saccharomyces cerevisiae (strain ATCC 204508 / S288c) (Baker's yeast)) (UniProt P32657); test: ScCHD-1 Enzyme Inhibition Assay; assay type: functional; settings: 30 µM; also: in the data most compounds retested in dose-response had high values
Chain of Chromo domain-containing protein 1 (Saccharomyces cerevisiae (strain ATCC 204508 / S288c) (Baker's yeast)) (P32657 whole entry, the tested form may be a part): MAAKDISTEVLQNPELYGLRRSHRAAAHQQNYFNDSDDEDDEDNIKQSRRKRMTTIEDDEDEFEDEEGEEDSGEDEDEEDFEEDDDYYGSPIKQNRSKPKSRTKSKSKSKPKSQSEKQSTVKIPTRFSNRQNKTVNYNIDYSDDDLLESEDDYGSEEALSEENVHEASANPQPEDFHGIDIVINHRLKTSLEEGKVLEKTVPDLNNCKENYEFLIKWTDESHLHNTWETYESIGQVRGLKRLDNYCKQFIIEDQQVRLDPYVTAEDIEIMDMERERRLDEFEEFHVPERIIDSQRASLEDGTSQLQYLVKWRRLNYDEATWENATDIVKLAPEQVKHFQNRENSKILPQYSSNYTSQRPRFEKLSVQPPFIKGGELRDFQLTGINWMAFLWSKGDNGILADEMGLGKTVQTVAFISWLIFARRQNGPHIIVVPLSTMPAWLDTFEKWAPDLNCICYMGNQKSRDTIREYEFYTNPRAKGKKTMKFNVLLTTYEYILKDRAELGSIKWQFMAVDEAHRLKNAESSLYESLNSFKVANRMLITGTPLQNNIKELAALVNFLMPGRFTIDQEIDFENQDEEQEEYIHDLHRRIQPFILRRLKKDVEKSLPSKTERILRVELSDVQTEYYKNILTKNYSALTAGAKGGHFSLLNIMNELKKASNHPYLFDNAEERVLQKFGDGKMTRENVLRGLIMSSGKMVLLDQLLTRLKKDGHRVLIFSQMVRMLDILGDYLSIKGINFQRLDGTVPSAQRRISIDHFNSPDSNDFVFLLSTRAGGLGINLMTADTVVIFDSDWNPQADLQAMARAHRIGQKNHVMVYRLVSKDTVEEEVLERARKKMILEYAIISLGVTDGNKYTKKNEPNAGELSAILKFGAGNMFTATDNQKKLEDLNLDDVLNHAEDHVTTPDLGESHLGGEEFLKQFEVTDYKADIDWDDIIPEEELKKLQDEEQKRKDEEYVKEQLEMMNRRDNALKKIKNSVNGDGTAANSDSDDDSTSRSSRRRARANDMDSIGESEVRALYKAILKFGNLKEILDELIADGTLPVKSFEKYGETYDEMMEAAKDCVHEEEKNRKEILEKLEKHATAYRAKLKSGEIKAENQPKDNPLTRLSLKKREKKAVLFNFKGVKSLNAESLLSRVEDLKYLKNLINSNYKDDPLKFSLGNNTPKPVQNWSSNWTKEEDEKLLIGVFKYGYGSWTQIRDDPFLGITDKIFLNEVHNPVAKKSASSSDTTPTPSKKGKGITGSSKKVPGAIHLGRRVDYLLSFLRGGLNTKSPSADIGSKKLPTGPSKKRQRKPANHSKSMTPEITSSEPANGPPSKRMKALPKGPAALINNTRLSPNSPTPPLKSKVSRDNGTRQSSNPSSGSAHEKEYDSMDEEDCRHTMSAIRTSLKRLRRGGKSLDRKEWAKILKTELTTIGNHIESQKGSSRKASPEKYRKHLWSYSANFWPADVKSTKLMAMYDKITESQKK

Chain of Protein translocase subunit SecA (Escherichia coli (strain K12)) (P10408 whole entry): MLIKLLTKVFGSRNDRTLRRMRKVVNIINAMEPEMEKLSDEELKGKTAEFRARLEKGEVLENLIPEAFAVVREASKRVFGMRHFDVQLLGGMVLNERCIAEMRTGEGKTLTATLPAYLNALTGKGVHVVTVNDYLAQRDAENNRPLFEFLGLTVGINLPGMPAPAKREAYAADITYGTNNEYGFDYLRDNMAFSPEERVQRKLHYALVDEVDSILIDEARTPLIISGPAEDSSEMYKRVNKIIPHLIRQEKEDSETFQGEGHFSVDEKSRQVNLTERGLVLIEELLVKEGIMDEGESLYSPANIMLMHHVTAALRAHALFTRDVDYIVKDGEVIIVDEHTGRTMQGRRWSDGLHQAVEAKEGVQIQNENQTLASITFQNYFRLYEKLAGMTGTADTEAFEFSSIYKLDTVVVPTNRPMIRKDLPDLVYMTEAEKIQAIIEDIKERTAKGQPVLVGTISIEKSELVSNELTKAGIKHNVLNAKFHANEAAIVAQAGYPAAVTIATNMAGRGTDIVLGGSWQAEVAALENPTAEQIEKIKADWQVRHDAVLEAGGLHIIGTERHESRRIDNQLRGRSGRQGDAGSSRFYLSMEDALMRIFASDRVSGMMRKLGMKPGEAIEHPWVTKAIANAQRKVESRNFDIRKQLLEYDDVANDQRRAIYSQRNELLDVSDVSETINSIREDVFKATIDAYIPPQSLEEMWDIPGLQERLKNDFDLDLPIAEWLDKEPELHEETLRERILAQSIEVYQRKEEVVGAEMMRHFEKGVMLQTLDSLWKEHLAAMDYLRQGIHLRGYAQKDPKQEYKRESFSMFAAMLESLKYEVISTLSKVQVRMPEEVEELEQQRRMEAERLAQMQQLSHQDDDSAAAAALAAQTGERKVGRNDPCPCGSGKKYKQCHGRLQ

SMILES | Percent Effect [1] [%] | Percent Effect [2] [%] | Percent Effect [3] [%] | Percent Effect [4] [%] | Percent Effect (Trypanosoma cruzi) [%] | Percent Effect [5] [%] | Percent Effect [6] [%] | Percent Effect (Homo sapiens) [%] | Percent Effect [7] [%] | Percent Effect [8] [%] | Percent Effect [9] [%]
Cc1cnc2n(c1=O)CC(C(=O)Nc1ccccc1Cl)CS2 (configuration not stated) | -2.2 | -2.74 | -2.72 | 0.622 | -2.94 | -1.36 | 5.68 | -7.02 | 1.07 | 0 | -1.89
Cn1ccnc1SCc1nc(C(C)(C)NC(=O)OC(C)(C)C)no1 | -5.41 | 18.7 | -1.15 | 21.2 | 5.94 | 2.08 | 10.6 | 21.2 | 6.01 | 16.1 | -9.46
CNS(=O)(=O)Cc1ccc(CNC(=O)Nc2cccnc2)cc1 | -1.42 | 30.4 | -9.66 | -12.1 | 4.25 | -6.08 | 14.2 | 11.1 | 6.4 | 16.5 | -12.7
O=S(=O)(CCN1CCOC(Cn2cncn2)C1)c1ccccc1 (configuration not stated) | -1.18 | 5.41 | -4.67 | 12.3 | 3.81 | 2.23 | -0.0858 | -5.62 | 0 | 3.7 | -11.6
O=C(NC(CO)CO)c1coc(COc2cccc(F)c2)n1 | -2.81 | 18.9 | 1.42 | 15.9 | 2.44 | 10.2 | 9.19 | -0.407 | 7.53 | 21 | -4.2
Cc1noc([C@@]23CCO[C@@H]2CCN(C(=O)C2CCOCC2)C3)n1 | -0.432 | 10.7 | 2.61 | -3.48 | -1.54 | -51.8 | 13.2 | -1.95 | 7.29 | 20 | -7.84
CC(C)c1cc(NC(=O)CN2CCc3ccccc3C2)on1 | -4.45 | 28.6 | -1.59 | 2.02 | 5.99 | -2.85 | 10.6 | 14.1 | 7.77 | 26.8 | -12.1
Cc1ccc(C(=O)N2CCC3(CCC(=O)N(CC(N)=O)C3)CC2)c(O)c1 | 1.03 | 4.17 | -0.266 | -3.34 | -2.82 | -2.65 | 14.2 | -6.14 | 3.16 | 5.13 | -3
Cc1ncccc1NC(=O)[C@H]1C[C@@H]2CCN(Cc3nccs3)C[C@@H]2O1 | 0.0943 | 10.8 | 6.53 | -5.38 | 0.293 | 2.23 | 24.4 | 1.37 | 7.57 | 17.9 | -3.63
O=C(c1cc(=O)[nH]c(=O)[nH]1)N1CCCCC1c1ccc(F)cc1 (configuration not stated) | 1.51 | 4.17 | 0.748 | -6.89 | -3.21 | 3.97 | 16.8 | -0.138 | 5.26 | 2.56 | -2.94
Cc1ccsc1[C@@H]1CCN(C(=O)CCC(=O)N2CCCCCC2)C[C@H]1O | -3.23 | 6.94 | -7.07 | -3.16 | 1.46 | -1.32 | 4.91 | -6.38 | 5.26 | 10.3 | -2.41
CC(C)c1nc(C2CCCN2C(=O)c2cnc[nH]2)no1 (configuration not stated) | -7.47 | 8.11 | 3.18 | 5.28 | -6.96 | 0.554 | -5.75 | 23.2 | 0 | 1.22 | 4.79
CC(C)(C)C(=O)NCCn1ccc(-c2ccncc2)n1 | -2.96 | 2.74 | -5.12 | 4.58 | 3.33 | 11.4 | 9.23 | 21.9 | 1.07 | 2.5 | -2.64
CCN1CCN(C(=O)c2ccn(C)c(=O)c2)CC1 | -1.02 | 6.33 | 3.55 | -4.57 | -4.62 | -1.07 | 11.8 | 21.1 | 4.17 | -5.06 | -16.7
O=C(CCCn1cncn1)NC1(c2ccccc2)CCC1 | -7.52 | 7.79 | 1.86 | 8.16 | -6 | -11 | 13.6 | 15.5 | 3.23 | 11.1 | -1
Cc1cccc(OCCC(=O)N(C)CCC#N)c1C | -4.33 | 2.63 | 12.1 | 7.74 | -5.16 | -5.92 | 23.1 | 9.14 | 4.25 | 10.4 | -5.59
Cc1ccc(N2CCCC(N(C)Cc3cc(C)no3)C2)nn1 (configuration not stated) | -0.747 | 5.33 | -6.3 | 43.3 | 5.55 | 23.4 | 19.9 | 0.899 | 6.01 | 11.1 | -17.3
CN(C)S(=O)(=O)N1CCC(Oc2ccc(C#N)cn2)CC1 | -4.11 | 5.2 | 0.734 | 0.477 | 3.25 | -0.645 | 17.2 | 28 | 5.29 | 8.97 | -8.98
CC(C)c1cc(NCC(O)CO)n2nccc2n1 (configuration not stated) | -2.58 | 8.11 | 0.503 | 25.3 | 3.48 | 11.9 | 19.3 | 9 | 1.59 | 12.2 | -9.93
CC(CNC(=O)c1ccc(F)cc1Cl)N1CCCC1 (configuration not stated) | -1.76 | 9.72 | 4.21 | -4.19 | -2.82 | 6.18 | 20.4 | -9.11 | 3.16 | 5.13 | -0.608
Cc1ccc(NC(=O)NC(C)c2nc[nH]n2)cc1 (configuration not stated) | -6.05 | -10.8 | -1.56 | -5.4 | -1.86 | -0.248 | 15.9 | -15.4 | 1.07 | 1.24 | -1.66
CCc1cnc(CN(C)C2CCN(CCS(C)(=O)=O)C2)o1 (configuration not stated) | -1.6 | -1.39 | -3.86 | -4.8 | -5.54 | 2.21 | 3.51 | -7.25 | 0 | 2.56 | 0.436
